Compounds with a hit are over-represented: about 7.9% of the library has one in this group of screens.
HT1080-NT tox = qHTS for induction of synthetic lethality in tumor cells producing 2HG: qHTS for the HT-1080-NT fibrosarcoma cell line; HT-1080-NT fibrosarcoma viability, CellTiter-Glo ATP luminescence, 48 h; Potency, µM (titrated, usually from 46.1 µM), without a hit: at the top dose activity, negative = less viability, usual class: cytotoxic; 360,000 tested, 1.6% active; AID 686970, 2013;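 note: NT is the 2HG producing partner of a matched IDH1 knockdown line; 0% = DMSO-treated cells and -100% = media-only wells without cells; nearly all actives have a fitted effect of over 55% in size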
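750 cells/well, RPMI + 5% FBS; 2 h settle, compound pin-transfer, 48 h at 37 degrees C. CellTiter-Glo 10 min RT, luminescence. Normalized to DMSO and media-only wells.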
HT1080 IDH1KD tx = qHTS for induction of synthetic lethality in tumor cells producing 2HG: qHTS for the HT-1080-IDH1KD cell line; HT-1080 IDH1 knockdown viability, ATP luminescence, 48 h; Potency, µM (series often up to 46.1 µM), inactives show at the top dose activity, negative = toxicity, hits mostly cytotoxic; 360,000 tested, 2% active; AID 686971, 2013;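 note: 0% = DMSO wells and -100% = cell-free medium wells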
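Assay cells: HT-1080 with IDH1 knockdown, 750 per well, RPMI/5% FBS. Exposure: 48 h at 37 °C following 2 h pre-incubation. Read: CellTiter-Glo luminescence; fitted concentration-response, curve class assigned.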
KB-V1 cytotox = qHTS assay for MDR1-selective chemotherapeutics: Primary screen using the drug-selected MDR subline cells KB-V1. KB-V1 MDR cells viability, CellTiter-Glo, 72 h. AID 1347076, 2019. 400,000 tested, 3.4% active. Potency, µM (top dose mostly 46.1 µM), most hits filed as cytotoxic; note: % is set by controls: 0 for no effect and ±100 for the full control effect; nearly all actives have a fitted effect of over 60% in size
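Potencies derive from concentration-effect curves fitted to normalized luminescence (CellTiter-Glo) of KB-V1 cells treated for 72 h at 37 degrees C in phenol-red-free DMEM containing 10% FBS.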
KB-3-1 cytotox = qHTS assay for MDR1-selective chemotherapeutics: Primary screen using the parental adenocarcinoma cell KB-3-1; Potency, µM (titrated, usually from 46.1 µM), usual class: cytotoxic; KB-3-1 viability, CellTiter-Glo ATP luminescence, 72 h; 400,000 tested, 1.4% active; AID 1347075, 2019; note: % is set by controls: 0 for no effect and ±100 for the full control effect; nearly all actives have a fitted effect of over 60% in size
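Viability of parental KB-3-1 cells, measured by CellTiter-Glo luminescence, followed a 72 h incubation at 37 °C with pinned compounds in phenol-red-free DMEM containing 10% FBS.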
SW480 rereplic = A quantitative high throughput screen for small molecules that induce DNA re-replication in SW480 colon adenocarcinoma cells. SW480 DNA re-replication, Hoechst DNA content imaging, 48 h. Potency, µM (titrated, usually from 46.1 µM), for the others: top-dose re-replication activation, hits mostly activators. 340,000 tested, 1.8% active. AID 624297, 2012; note: % of control where 0% means no effect; nearly all actives have a fitted effect of over 55% in size
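Compounds, transferred as 23 nL by pin tool, were incubated with cells for 48 hr; DNA content per nucleus was then quantified by Hoechst staining and fluorescence plate imaging.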
MCF10A rerep = A quantitative high throughput screen for small molecules that induce DNA re-replication in MCF 10a normal breast cells; MCF 10A DNA re-replication, Hoechst nuclear intensity, 48 h; 350,000 tested, 2.9% active; Potency, µM (doses to about 46.1 µM), inactives show top-dose activity, positive = re-replication, most hits filed as activators; note: % of control where 0% means no effect; nearly all actives have a fitted effect of over 50% in size
An asterisk follows results filed as active; i = inactive; ? = inconclusive; · = no result given. Calls come from the whole dose curve; as a rule, active = well fitted curve in the direction sought with a large enough effect; inconclusive = small, poorly fitted or top-dose-only effect, or another doubt; inactive = no such curve, though single readings can be large; an effect the other way counts as inactive or inconclusive. Potency is the fitted concentration of half-maximal effect.

SMILES	HT1080-NT tox	HT1080 IDH1KD tx	KB-V1 cytotox	KB-3-1 cytotox	SW480 rereplic	MCF10A rerep
Cc1cc(NC(=O)Nc2ccc(C)c(C)c2)no1	29µM*	-4%	i	i	?	0%
Nc1n[nH]c2cccc(Cl)c12	-1%	0%	i	i	6%	?
CC(=O)c1c(C)oc2ccc(N(C(C)=O)S(=O)(=O)c3ccc(Cl)c([N+](=O)[O-])c3)cc12	?	6.5µM*	?	?	?	1.8µM*
COC(=O)c1c[nH]c2c1-c1cc(C(=O)OCc3ccccc3)n(S(=O)(=O)c3ccc(C)cc3)c1C(=O)C2=O	?	21µM*	5.8µM*	2.9µM*	?	12%
CN=c1scc(-c2cccs2)n1/N=C/c1ccc(O)c(O)c1O	-28%	?	?	?	?	8%
N#CC1=C(N)N=C(SCc2cccc3ccccc23)C(C(N)=O)C12CCCCC2 (centres undefined)	-1%	-14%	?	i	5%	?
COCCNS(=O)(=O)c1cc(-c2nn(C)c(=O)c3ccccc23)ccc1C	-20%	-11%	?	i	-4%	0%
O=C(NCc1ccccc1)C(c1cccs1)N(C(=O)c1csnn1)C1CC1 (centres undefined)	13%	15%	18µM*	i	2%	0%
Cc1ccc(S(=O)(=O)N(Cc2cc3cc4c(cc3[nH]c2=O)OCCO4)CC2CCCO2)cc1 (centres undefined)	13%	9%	i	i	-4%	2%
CCSC1(SCC)N=C(N)C2(C#N)C(c3ccccc3)NC3=C(CCC3)C12C#N (centres undefined)	2%	17%	i	i	-1%	-5%
COc1cccc(NC(=O)Nc2ccccc2SC)c1	1%	-1%	i	i	2%	6%
CC(=O)c1c(CSc2ccccc2)oc2ccc(O)c(CN(C)C)c12	?	?	i	i	13µM*	?
Cc1nn2c(-c3ccccc3)ccnc2c1-c1ccccc1	9%	4%	15µM*	i	19%	?
O=C(NC1CCCC1)C(c1ccco1)N(Cc1ccccc1)C(=O)c1csnn1 (centres undefined)	2%	-5%	13µM*	i	-2%	2%
CCc1cccc2c(C(=O)C(NC(C)CC)c3ccccc3)c[nH]c12 (centres undefined)	21µM*	?	i	i	1%	15%
C=C(C)/C=N/NC(=S)Nc1ccc(S(=O)(=O)N2CCOCC2)cc1	0%	-10%	i	i	-70%	4%
COC(=O)c1ccc(N2NC(=O)/C(=C/c3cc(OC)c(O)c(OC)c3)C2=O)cc1	17%	14%	i	i	2%	1%
O=C(CN1C2=NCCN2c2ccccc21)c1ccc(Br)cc1	-26%	-15%	i	i	-4%	-3%
O=C(NNS(=O)(=O)c1ccc(CCCl)cc1)C(O)(c1ccccc1)c1ccccc1	-1%	8%	16µM*	i	-7%	-7%
CCCCN(CCCC)CC(O)c1cc(Cl)cc2c1-c1ccc(Cl)cc1C2=Cc1ccc(Cl)cc1 (centres undefined)	·	·	21µM*	?	·	·
COc1ccc(CN2C(=O)[C@H]3Cc4c([nH]c5ccccc45)C(C)(C)N3C2=O)cc1	·	·	?	?	-4%	9.2µM*
COCCNC(=O)C(c1cccs1)N(Cc1cccs1)C(=O)Cn1nnc2ccccc21 (centres undefined)	11%	5%	i	i	4%	?
COc1ccc(CNc2nc3ccccc3n2Cc2ccc(C)cc2)cc1OC	-1%	9%	3.3µM*	i	16%	?
CN(C(=O)CSc1ncnc2sccc12)C1CCS(=O)(=O)C1 (centres undefined)	13%	-1%	?	i	?	-2%
Cc1cc(N2CCN(c3nc(-c4ccc([N+](=O)[O-])cc4)cs3)CC2)c2ccccc2n1	18µM*	?	?	i	6%	?
SMILES	HT1080-NT tox	HT1080 IDH1KD tx	KB-V1 cytotox	KB-3-1 cytotox	SW480 rereplic	MCF10A rerep
Cc1cccc(NC(=O)CSCC(=O)Nc2ccccc2N2CCCC2)c1	-2%	-11%	?	i	1%	2%
Cc1cc(C(F)(F)F)nn1C(=O)c1cccnc1Cl	9%	2%	i	i	-1%	0%
C#CCNC(=O)C[C@@H]1C[C@@]2(C(=O)OC)CC(C)(C)CC=C2N(Cc2cccc3ccccc23)C1=O	?	?	23µM*	?	·	·
CCn1c(=S)sc2c(=O)n(CC(=O)NC(C)CCc3ccccc3)c(C)nc21 (centres undefined)	10%	7%	i	i	-25%	6%
CC(C)(C)CN1CCN(Cc2cc3ccccc3[nH]2)CC1CCO (centres undefined)	-5%	-3%	i	?	?	0.65µM*
CC1(Oc2ccc3ccccc3c2)CCN(Cc2cccn2-c2nccs2)C1 (centres undefined)	21µM*	15µM*	i	i	·	·
COc1ccc(-c2onc(C)c2-c2cnn(-c3ccccc3)c2)c(O)c1C	-13%	-3%	i	i	?	?
CCc1cc2cc(C(=O)N3CCN(Cc4ccccc4)CC3)sc2s1	3%	2%	15µM*	21µM*	-8%	?
O=[N+]([O-])c1cccnc1C1OCCO1	7%	15%	i	i	·	·
O=C(Nc1ccc(-c2noc(CCc3ccccc3)n2)cc1)c1cccnc1	?	?	16µM*	?	-4%	16µM*
Cc1ccc(NS(=O)(=O)c2ccc(CCC(=O)N3CCOCC3)cc2)cc1	-1%	0%	i	i	?	6%
CC(NC(=O)CCc1ccccc1)c1ccc2c(c1)OCO2 (centres undefined)	4%	10%	i	i	-33%	2%
COc1ccc(OC)c(N2C(=O)CC(Cc3ccc(Cl)cc3)C2=O)c1 (centres undefined)	2%	-1%	i	i	-2%	-2%
CCNc1nc2c(c(=O)n(C)c(=O)n2C)n1CC(O)COc1ccccc1 (centres undefined)	·	·	5.2µM*	?	·	·
O=C(Nc1cccc(Cl)c1)Nc1nnc(-c2ccncc2)s1	?	10µM*	?	13µM*	12µM*	5.8µM*
COc1ccccc1NC(=S)N(Cc1ccco1)Cc1cc2cc(C)cc(C)c2[nH]c1=O	?	?	2.9µM*	6.5µM*	21µM*	13µM*
O=C1CCCC2=C1C(c1cccc(O)c1)c1c(ccc3ncccc13)N2 (centres undefined)	-10%	-30%	i	i	?	18µM*
CCN(CC(=O)Nc1ccccc1OC)CC(=O)Nc1ccccc1C(F)(F)F	-9%	-13%	?	i	?	?

Screening data: PubChem, National Center for Advancing Translational Sciences (NCATS)
